Results taken from PubChem BioAssay (NCI).
The panel holds about 83,000 compounds, 20% with a hit somewhere; the sample as a whole holds those more often.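 Note: values are percent growth. 100 is the growth of untreated cells, values between 100 and 0 indicate rising inhibition; between -100 and 0 indicates cell death.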 Values without a mark were called inactive. The source made the active and inactive calls.

System: NCI-H460 lung
Test: NCI-60 one-dose screen, 48 h (100 = growth as untreated, 0 = no growth, -100 = all killed)
Details: 10 µM unless noted
Method: Growth inhibition of the NCI-H460 human Non-Small Cell Lung tumor cell line is measured as a screen for anti-cancer activity. Cells are grown in 96 well plates and exposed to the test compound for 48 hours. Compounds are tested at a single concentration, which is 10^-5 M for most compounds. The reported endpoint is percent growth (GI% or GIPRCNT), where numbers from 0 - 100% represent growth inhibition, and numbers from -100% - 0 represent cell death. For example, a value of 40 represents 60% growth inhibition. A value of 0 means no net growth occurred over the course of the experiment. A value of -40 indicates 40% of cells at the beginning of the experiment died by the end of the experiment. A value of -100 means all cells are dead at the end of the experiment.
NCI-60 Human Tumor Cell Lines Screen was performed using the standard one-dose NCI protocol, which is described in more detail at https://dtp.cancer.gov/discovery_development/nci-60/default.htm.
Compounds with GIPRCNT values below 10 were considered active. Activity score was based on GIPRCNT using the following formula: […]
Score is 0 for GIPRCNT values of 100 or above, 50 for GIPRCNT values of 0, and 100 for GIPRCNT values of -100.

| Structure (SMILES) | growth |
| --- | --- |
| O=c1[nH]c(=O)[nH]c(=S)[nH]1 | 105% |
| COc1ccc(Nc2nc(N)nc3c2CCc2occc2-3)cc1 | 108% |
| COc1ccc(Cn2nc(-c3cc(OC)c(OC)c(OC)c3)c3c2CCc2cnoc2-3)cc1OC | 55.1% |
| COc1ccc(C(=O)c2cc3c(N)c(C(=O)Nc4ccc(Br)cc4)sc3nc2C)cc1 | 50% |
| NC(=O)CN1CCN(c2ccccc2Cl)CC1 | 111% |
| CC1(C)CN(c2cnc(C(=O)Nc3cc(F)cc4cccnc34)cn2)CCN1 | 82.5% |
| O=C1NC(=S)NC(=O)C1=Cc1cn(Cc2ccccn2)c2ccccc12 | 10.7% |
| Cc1c2c(cc[n+]1Cc1ccccc1)c1ccc(OCC3CCCCC3)cc1n2CC1CCCCC1 | -93.4% (active) |
| Cc1c2c(cc[n+]1Cc1ccccc1)c1ccc(OCc3ccccc3)cc1n2Cc1ccccc1 | -87.5% (active) |
| COc1ccc(C2CC(c3cccc(Nc4ccncc4)c3)=NN2c2ccc(Cl)cc2)cc1 (stereo not given) | -85.9% (active) |
| Cc1nn(-c2ccccc2)c(N2CCOCC2)c1/C=N/N=c1\sc2ccccc2n1C | 39.6% |
| CN1CCN(c2ccc(NC3=C(Cl)C(=O)c4ncccc4C3=O)cc2C#N)CC1 | 94.8% |
| NC(=O)c1ccc[n+](CC(=O)N2CCN(c3cc4c(cc3F)c(=O)c(C(=O)O)cn4C3CC3)CC2)c1 | 101% |
| CS(=O)(=O)Nc1cc(-c2ccc3ncnc(Nc4ccc5[nH]ncc5c4)c3c2)cnc1Cl | 94.1% |
| C/C(=C(/c1ccccc1)c1ccc(OCC(O)CNCCN2CCOCC2)cc1)c1ccccc1 (stereo not given) | 17.6% |
| O=C1Nc2c(ccc(Cl)c2Cl)/C1=C/c1ccccn1 | 97.6% |
| COc1ccccc1/C=N/NC1=NC2C(N1)N(C)C(=O)N2C (stereo not given) | 102% |
| CCOC(=O)Oc1c(OC)cc(C(=O)O[C@@H]2C[C@@H]3CN4CCc5c([nH]c6cc(OC)ccc56)[C@H]4C[C@@H]3[C@H](C(=O)OC)[C@H]2OC)cc1OC | 40.9% |
| CN(C)Cc1c(-c2ccccc2)[nH]c2ccccc12 | 99.5% |
| COc1ccc(C(O)c2cc3c(N)c(C(=O)Nc4cccc(Br)c4C)sc3nc2C)cc1 (stereo not given) | -2.32% (active) |

| Structure (SMILES) | growth |
| --- | --- |
| COc1ccc(NS(=O)(=O)c2ccc(C)cc2)c([N+](=O)[O-])c1 | 106% |
| COc1cc(NCC(O)CN(CC(C)C)C2CCCC2)c2ncccc2c1 (stereo not given) | 89.4% |
| COc1ccc(C(=O)c2cc3c(N)c(C(=O)Nc4cccc(Cl)c4)sc3nc2C)cc1 | 13.1% |
| CC1(c2ccccc2)NC(=O)N(CC(=O)Nc2cccc(I)c2)C1=O (stereo not given) | 93.3% |
| Cc1ccc(-c2c(Br)c(OC(=O)CO[C@@H]3C[C@H](C)CC[C@H]3C(C)C)c(-c3ccc(C)cc3C)c(Br)c2OC(=O)CO[C@H]2C[C@@H](C)CC[C@@H]2C(C)C)c(C)c1 | 105% |
| CC[C@@]12C=CCN3CC[C@]4(c5cc(NC(=O)COc6cc(OCC(=O)Nc7cc8c(cc7OC)N(C)[C@H]7[C@@](O)(C(=O)OC)[C@H](OC(C)=O)[C@]9(CC)C=CCN%10CC[C@]87[C@@H]%109)cc7oc(-c8ccccc8)cc(=O)c67)c(OC)cc5N(C)[C@@H]4[C@](O)(C(=O)OC)[C@H]1OC(C)=O)[C@H]32 | 0.985% (active) |
| Nc1nnc(C(=O)c2cnc3n(c2=O)CCCCC3)s1 | 108% |
| O=C(OC(OC(=O)c1cc(Cl)cc(Cl)c1)c1cccc2ccccc12)c1ccccc1 (stereo not given) | 107% |
| COc1cccc2c1C(=O)c1c(O)c3c(c(O)c1C2=O)C[C@@](O)(C(=O)CO)C[C@@H]3O[C@H]1C[C@H](N)[C@@H](O)[C@H](C)O1 | 1.64% (active) |
| Cn1c(COC(=O)NCCc2ccccn2)nc2c(N3CCOCC3)nc(Cl)nc21 | 38.3% |
| CC[C@H](C)[C@@H]1NC(=O)[C@H](Cc2ccc(O)cc2)N(C)C(=O)[C@H](Cc2ccccc2)NC(=O)CN(C)C(=O)[C@@H]2CCCN2C(=O)[C@@H](Cc2ccccc2)N(C)C(=O)[C@H](CC(C)C)NC1=O | -26.5% (active) |
| CC1=CC2(C)/C=C(C)/C=C\CC(O)/C=C3/C=CC(=C4C(=O)OC2(CC1C)C4=O)OC3 (stereo not given) | 29.2% |
| C[C@@H]1CN(Cc2ccc(/C=C/c3n[nH]c4ccc5nc(-c6cn[nH]c6C(F)(F)F)c6c(c5c34)CCCC6)cc2)C[C@H](C)O1 | -4.09% (active) |
| CSc1nnc2c(=O)n(C)c(=O)n(C)c2n1 | 114% |
| O=C1c2ccccc2C(=O)c2c(NCCN=Cc3ccccc3O)cccc21 | 20.9% |
| CCCCc1ccc(Nc2nnc(SCC(=O)NC(=O)NCC)s2)cc1 | 102% |
| Brc1ccc(C2CC(c3cccc(Nc4ccncc4)c3)=NN2c2ccccc2)cc1 (stereo not given) | 0.717% (active) |
| COc1ccc(/C=N/C2=C(C#N)C(c3ccccc3[N+](=O)[O-])c3ccc4ccccc4c3O2)cc1 (stereo not given) | 91.4% |
| CC(C)Sc1nc(NN)c(C#N)c(-c2ccccc2)n1 | 98.6% |
| COc1ccc(/C=C2\COc3ccc(-c4ccccc4)cc3C2=O)cc1O | 16.7% |
